# According to PubChem BioAssay AID1159580 (chemical genetic matrix, 2015):
# The whole screen tested about 5,500 compounds, of which about 2,000 (36%) were called active. Roughly 18% stayed inconclusive and do not appear here. Some of the results follow. A number with no mark means an inactive call. Rule as the data show it: active = normalized growth mostly below about 0.91 (no sharp cut-off); inconclusive = no clear call, values can overlap the other calls; inactive = mostly above about 0.92.
# Assay: chemical genetic growth profiling, strain panel (AID 1159580);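 also: tested at 20 µM; growth read once vehicle control cultures reached saturation at 30 °C; 1 = growth at the plate median or of vehicle wells; lower values mean less growth of the strain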
# Conditions: growth OD
# [1] = S. cerevisiae deletion strains, locus YDL101C, strain DUN1, hits give low values
# [2] = S. cerevisiae deletion strains, locus YHR030C, strain SLT2, hits give low values
# [3] = S. cerevisiae deletion strains, locus YAL013W, strain DEP1, hits give low values
# [4] = S. cerevisiae deletion strains, locus YBR229C, strain ROT2, hits give low values
# [5] = S. cerevisiae deletion strains, locus YDR150W, strain NUM1, hits give low values
# [6] = S. cerevisiae deletion strains, locus YEL061C, strain CIN8, hits give low values
# [7] = S. cerevisiae deletion strains, locus YGR078C, strain PAC10, hits give low values
# [8] = S. cerevisiae deletion strains, locus YGR229C, strain SMI1, hits give low values
# [9] = S. cerevisiae deletion strains, locus YHR087W, strain rtc3, hits give low values
# [10] = S. cerevisiae deletion strains, locus YJL187C, strain SWE1, hits give low values
# [11] = S. cerevisiae deletion strains, locus YJR043C, strain POL32, hits give low values
# [12] = S. cerevisiae deletion strains, locus YJR075W, strain HOC1, hits give low values
# [13] = S. cerevisiae deletion strains, locus YLR039C, strain RIC1, hits give low values
# [14] = S. cerevisiae deletion strains, locus YLR058C, strain SHM2 (second series), hits give low values
# [15] = S. cerevisiae deletion strains, locus YLR085C, strain ARP6, hits give low values
# [16] = S. cerevisiae deletion strains, locus YLR262C, strain YPT6, hits give low values
# [17] = S. cerevisiae deletion strains, locus YML094W, strain GIM5, hits give low values
# [18] = S. cerevisiae deletion strains, locus YMR219W, strain ESC1, hits give low values
# [19] = S. cerevisiae deletion strains, locus YMR263W, strain SAP30, hits give low values
# [20] = S. cerevisiae deletion strains, locus YNL153C, strain GIM3, hits give low values
# [21] = S. cerevisiae deletion strains, locus YNL298W, strain CLA4 (second series), hits give low values
# [22] = S. cerevisiae deletion strains, locus YNL322C, strain KRE1, hits give low values
# [23] = S. cerevisiae deletion strains, locus YNR030W, strain Alg12, hits give low values
# [24] = S. cerevisiae deletion strains, locus YOL006C, strain TOP1, hits give low values
# [25] = S. cerevisiae deletion strains, locus YPL055C, strain LGE1, hits give low values
# [26] = S. cerevisiae deletion strains, locus YPL241C, strain CIN2, hits give low values
# [27] = S. cerevisiae deletion strains, locus YPR135W, strain CTF4, hits give low values
# [28] = S. cerevisiae strains, strain wild type, hits give low values
structure (smiles),measurement,setting,value
O=C(NNc1ccc(I)cc1)c1cc(Cl)cc(Cl)c1,normalized growth,"S. cerevisiae deletion strains, locus YAR019C, strain CDC15, hits give low values",0.949
same,normalized growth,"S. cerevisiae deletion strains, locus YBL105C, strain PKC1, hits give low values",0.965
same,normalized growth,"S. cerevisiae deletion strains, locus YBR135W, strain CKS1, hits give low values",0.953
same,normalized growth,"S. cerevisiae deletion strains, locus YBR136W, strain MEC1, hits give low values",0.953
same,normalized growth,"S. cerevisiae deletion strains, locus YBR160W, strain CDC28, hits give low values",0.948
same,normalized growth,"S. cerevisiae deletion strains, locus YDL017W, strain CDC7, hits give low values",0.961
same,normalized growth,"S. cerevisiae deletion strains, locus YDL028C, strain MPS1, hits give low values",0.94
same,normalized growth,[1],0.987
same,normalized growth,"S. cerevisiae deletion strains, locus YDL108W, strain KIN28, hits give low values",0.943
same,normalized growth,"S. cerevisiae deletion strains, locus YDL132W, strain cdc53, hits give low values",0.95
same,normalized growth,"S. cerevisiae deletion strains, locus YDL214C, strain PRR2, hits give low values",0.88
same,normalized growth,"S. cerevisiae deletion strains, locus YDR052C, strain DBF4, hits give low values",0.952
same,normalized growth,"S. cerevisiae deletion strains, locus YDR054C, strain cdc34, hits give low values",0.955
same,normalized growth,"S. cerevisiae deletion strains, locus YDR226W, strain ADK1, hits give low values",0.929
same,normalized growth,"S. cerevisiae deletion strains, locus YDR477W, strain SNF1, hits give low values",0.731
same,normalized growth,"S. cerevisiae deletion strains, locus YER123W, strain YCK3, hits give low values",0.651
same,normalized growth,"S. cerevisiae deletion strains, locus YER133W, strain GLC7, hits give low values",0.909
same,normalized growth,"S. cerevisiae deletion strains, locus YFL009W, strain cdc4, hits give low values",0.938
same,normalized growth,"S. cerevisiae deletion strains, locus YFL029C, strain CAK1, hits give low values",0.956
same,normalized growth,"S. cerevisiae deletion strains, locus YFR003C, strain YPI1, hits give low values",0.967
same,normalized growth,"S. cerevisiae deletion strains, locus YFR019W, strain FAB1, hits give low values",0.767 (active)
same,normalized growth,"S. cerevisiae deletion strains, locus YFR028C, strain CDC14, hits give low values",0.931
same,normalized growth,"S. cerevisiae deletion strains, locus YGR040W, strain KSS1, hits give low values",0.809
same,normalized growth,"S. cerevisiae deletion strains, locus YGR052W, strain FMP48, hits give low values",0.832
same,normalized growth,"S. cerevisiae deletion strains, locus YGR092W, strain DBF2, hits give low values",0.78
same,normalized growth,[2],0.536 (active)
same,normalized growth,"S. cerevisiae deletion strains, locus YHR079C, strain IRE1, hits give low values",0.918
same,normalized growth,"S. cerevisiae deletion strains, locus YHR082C, strain KSP1, hits give low values",0.848
same,normalized growth,"S. cerevisiae deletion strains, locus YHR205W, strain SCH9, hits give low values",0.746
same,normalized growth,"S. cerevisiae deletion strains, locus YIL147C, strain SLN1, hits give low values",0.955
same,normalized growth,"S. cerevisiae deletion strains, locus YJL095W, strain BCK1, hits give low values",0.695
same,normalized growth,"S. cerevisiae deletion strains, locus YJL157C, strain FAR1, hits give low values",0.94
same,normalized growth,"S. cerevisiae deletion strains, locus YJR016C, strain ILV3, hits give low values",0.971
same,normalized growth,"S. cerevisiae deletion strains, locus YJR066W, strain TOR1 (second series), hits give low values",0.865
same,normalized growth,"S. cerevisiae deletion strains, locus YJR066W, strain TOR1, hits give low values",0.771
same,normalized growth,"S. cerevisiae deletion strains, locus YKL048C, strain ELM1, hits give low values",0.889
same,normalized growth,"S. cerevisiae deletion strains, locus YKL067W, strain YNK1, hits give low values",0.906
same,normalized growth,"S. cerevisiae deletion strains, locus YKL101W, strain HSL1, hits give low values",0.842
same,normalized growth,"S. cerevisiae deletion strains, locus YKL193C, strain SDS22, hits give low values",0.96
same,normalized growth,"S. cerevisiae deletion strains, locus YKL203C, strain TOR2, hits give low values",0.926
same,normalized growth,"S. cerevisiae deletion strains, locus YLR113W, strain HOG1, hits give low values",0.498 (active)
same,normalized growth,"S. cerevisiae deletion strains, locus YLR403W, strain SFP1, hits give low values",0.842
same,normalized growth,"S. cerevisiae deletion strains, locus YML070W, strain DAK1, hits give low values",0.849
same,normalized growth,"S. cerevisiae deletion strains, locus YMR001C, strain CDC5, hits give low values",0.953
same,normalized growth,"S. cerevisiae deletion strains, locus YMR205C, strain PFK2 (second series), hits give low values",0.904
same,normalized growth,"S. cerevisiae deletion strains, locus YMR277W, strain FCP1, hits give low values",0.931
same,normalized growth,"S. cerevisiae deletion strains, locus YNL006W, strain LST8, hits give low values",0.972
same,normalized growth,"S. cerevisiae deletion strains, locus YNL020C, strain ARK1, hits give low values",0.901
same,normalized growth,"S. cerevisiae deletion strains, locus YNL161W, strain CBK1, hits give low values",0.97
same,normalized growth,"S. cerevisiae deletion strains, locus YNL183C, strain NPR1, hits give low values",0.889
same,normalized growth,"S. cerevisiae deletion strains, locus YNL207W, strain RIO2, hits give low values",0.963
same,normalized growth,"S. cerevisiae deletion strains, locus YNL222W, strain SSU72, hits give low values",0.946
same,normalized growth,"S. cerevisiae deletion strains, locus YOL078W, strain AVO1, hits give low values",0.955
same,normalized growth,"S. cerevisiae deletion strains, locus YOL136C, strain PFK27, hits give low values",0.864
same,normalized growth,"S. cerevisiae deletion strains, locus YOR061W, strain CKA2, hits give low values",0.715
same,normalized growth,"S. cerevisiae deletion strains, locus YOR119C, strain RIO1, hits give low values",0.79
same,normalized growth,"S. cerevisiae deletion strains, locus YOR231W, strain MKK1, hits give low values",0.884
same,normalized growth,"S. cerevisiae deletion strains, locus YOR329C, strain SCD5, hits give low values",0.976
same,normalized growth,"S. cerevisiae deletion strains, locus YPL031C, strain PHO85, hits give low values",0.81
same,normalized growth,"S. cerevisiae deletion strains, locus YPL153C, strain RAD53, hits give low values",0.84
same,normalized growth,"S. cerevisiae deletion strains, locus YPL204W, strain HRR25, hits give low values",0.832
same,normalized growth,"S. cerevisiae deletion strains, locus YPL209C, strain IPL1, hits give low values",0.956
same,normalized growth,"S. cerevisiae deletion strains, locus YPL256C, strain CLN2, hits give low values",0.749 (active)
same,normalized growth,"S. cerevisiae deletion strains, locus YPR025C, strain CCL1, hits give low values",0.959
same,normalized growth,"S. cerevisiae deletion strains, locus YPR106W, strain ISR1, hits give low values",0.957
same,normalized growth,"S. cerevisiae deletion strains, locus YPR111W, strain DBF20, hits give low values",0.929
same,normalized growth,"S. cerevisiae deletion strains, strain NNK1, hits give low values",0.97
same,normalized growth,"S. cerevisiae deletion strains, strain TSCII, hits give low values",0.946
Cc1ccc(-n2cccc2)c(NC(=S)Nc2ccc(Br)cc2OC(F)(F)F)c1,normalized growth,[3],0.978
same,normalized growth,[4],1
same,normalized growth,[1],1.02
same,normalized growth,"S. cerevisiae deletion strains, locus YDL134C, strain PPH21, hits give low values",1.01
same,normalized growth,[5],0.892
same,normalized growth,[6],0.988
same,normalized growth,[7],0.973
same,normalized growth,[8],1.03
same,normalized growth,[2],0.558 (active)
same,normalized growth,[9],1.02
same,normalized growth,[10],0.987
same,normalized growth,[11],1.03
same,normalized growth,[12],0.972
same,normalized growth,[13],0.621 (active)
same,normalized growth,[14],1.01
same,normalized growth,[15],0.658 (active)
same,normalized growth,[16],0.587 (active)
same,normalized growth,[17],0.904
same,normalized growth,[18],1.01
same,normalized growth,[19],0.964
same,normalized growth,[20],0.979
same,normalized growth,[21],0.757 (active)
same,normalized growth,[22],1.01
same,normalized growth,[23],0.925
same,normalized growth,[24],0.796
same,normalized growth,[25],0.882
same,normalized growth,[26],0.92
same,normalized growth,[27],0.679
same,normalized growth,[28],0.998
COCCCNC(=S)Nc1ccc(C)cc1C,normalized growth,[3],0.985
same,normalized growth,[4],0.974
same,normalized growth,[1],0.968
same,normalized growth,[5],0.966
same,normalized growth,[6],1.01
same,normalized growth,[7],0.98
same,normalized growth,[8],0.986
same,normalized growth,[2],0.974
same,normalized growth,[9],1.04
same,normalized growth,[10],0.993
same,normalized growth,[11],0.977
same,normalized growth,[12],1
same,normalized growth,[13],0.975
same,normalized growth,[14],0.982
same,normalized growth,[15],0.921
same,normalized growth,[16],0.961
same,normalized growth,[17],1
same,normalized growth,[18],0.99
same,normalized growth,[19],0.999
same,normalized growth,[20],0.986
same,normalized growth,[21],0.97
same,normalized growth,[22],0.981
same,normalized growth,[23],1
same,normalized growth,[24],0.923
same,normalized growth,[25],1.01
same,normalized growth,[26],0.973
same,normalized growth,[27],0.917
same,normalized growth,[28],0.987
Cc1ccc(NC(=S)NCCO)c(C)c1,normalized growth,[3],1
same,normalized growth,[4],0.987
same,normalized growth,[1],1.01
same,normalized growth,[5],1
same,normalized growth,[6],0.99
same,normalized growth,[7],1.01
same,normalized growth,[2],1
same,normalized growth,[9],1.01
same,normalized growth,[11],0.997
same,normalized growth,[12],0.978
same,normalized growth,[13],1.01
same,normalized growth,[14],0.996
same,normalized growth,[15],1
same,normalized growth,[16],1
same,normalized growth,[17],1.01
same,normalized growth,[18],1
same,normalized growth,[19],1
same,normalized growth,"S. cerevisiae deletion strains, locus YNL128W, strain TEP1, hits give low values",1
same,normalized growth,[20],1
same,normalized growth,[21],1.02
same,normalized growth,[22],0.98
same,normalized growth,[23],0.986
same,normalized growth,[24],1.03
same,normalized growth,[25],1.01
same,normalized growth,[26],0.945
same,normalized growth,[27],1.03
